Consider eight molecules from PubChem BioAssay (NCATS).

Records with an inconclusive call do not appear. The source made the active and inactive calls. The call rests on the fitted dose curve; in most records, active means well fitted curve in the direction sought with a large enough effect; inconclusive means small, poorly fitted or top-dose-only effect, or another doubt; inactive means no such curve, though single readings can be large; an effect the other way counts as inactive or inconclusive.

The nature of assay [1]: Quantitative High-Throughput drug screen in 47 multiple myeloma cell lines against the NCATS MIPE library collection: AMO1_DSMZ cell viability assay (AID 1918927; further: nearly all actives have a fitted effect of over 30% in size; further: potency means the concentration at half of the fitted maximal effect). The method in brief:
(§1)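 Relative luminescence from CellTiter-Glo served as the viability signal, referenced to DMSO-treated (100%) and cell-free medium (0%) controls. Treatment lasted 48 hours at 37C with 500 cells per well.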

Assay [2] in a line: Quantitative High-Throughput drug screen in 47 multiple myeloma cell lines against the NCATS MIPE library collection: ARP1_JJKsccF8 cell viability assay (AID 1918928; further: nearly all actives have a fitted effect of over 40% in size; further: potency means the concentration at half of the fitted maximal effect). The method in brief:
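Myeloma cells at 500 per well in 1536-well format treated with MIPE 4.0 library by pin transfer for 48 h at 37C, 5% CO2. Viability from ATP luminescence (CellTiter-Glo), normalized to DMSO (100%) and media-only (0%) wells.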

Assay [3] can be described thus: Quantitative High-Throughput drug screen in 47 multiple myeloma cell lines against the NCATS MIPE library collection: ARD_JJKsccE7 cell viability assay (AID 1918929; further: potency means the concentration at half of the fitted maximal effect). The method in brief: as §1
The nature of assay [4]: Quantitative High-Throughput drug screen in 47 multiple myeloma cell lines against the NCATS MIPE library collection: Karpas620_DSMZ cell viability assay (AID 1918959). Further: nearly all actives have a fitted effect of over 30% in size. Further: potency means the concentration at half of the fitted maximal effect. In outline:
(§2)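 Luminescent ATP measurement with CellTiter-Glo gives viability, scaled between DMSO-only wells (100%) and media-only wells (0%). Cells, 500 per well, faced library compounds for 48 hours at 37C.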

A short description of assay [5]: Quantitative High-Throughput drug screen in 47 multiple myeloma cell lines against the NCATS MIPE library collection: JIM3_ECACC cell viability assay (AID 1918963; further: nearly all actives have a fitted effect of over 35% in size; further: potency means the concentration at half of the fitted maximal effect). The method in brief:
as §2

The nature of assay [6]: Quantitative High-Throughput drug screen in 47 multiple myeloma cell lines against the NCATS MIPE library collection: INA6_PLB cell viability assay (AID 1918965; further: nearly all actives have a fitted effect of over 55% in size; further: potency means the concentration at half of the fitted maximal effect). The method in brief:
(§3)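 Steps: seed 500 cells per well; pin-transfer MIPE 4.0 library; incubate 48 h at 37C, 5% CO2, humidified; add CellTiter-Glo, 5 min room temperature; read luminescence.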

Assay [7] can be described thus: Quantitative High-Throughput drug screen in 47 multiple myeloma cell lines against the NCATS MIPE library collection: JJN3_DSMZ cell viability assay (AID 1918966; further: nearly all actives have a fitted effect of over 50% in size; further: potency means the concentration at half of the fitted maximal effect). In outline: as §1
The nature of assay [8]: Quantitative High-Throughput drug screen in 47 multiple myeloma cell lines against the NCATS MIPE library collection: H1112_PLB cell viability assay (AID 1918967; further: nearly all actives have a fitted effect of over 30% in size; further: potency means the concentration at half of the fitted maximal effect). The method in brief: as §1
Assay [9] is described as follows: Quantitative High-Throughput drug screen in 47 multiple myeloma cell lines against the NCATS MIPE library collection: Karpas25_ECACC cell viability assay (AID 1918968; further: nearly all actives have a fitted effect of over 35% in size; further: potency means the concentration at half of the fitted maximal effect). In outline:
as §1

Assay [10] is described as follows: Quantitative High-Throughput drug screen in 47 multiple myeloma cell lines against the NCATS MIPE library collection: KMS20_JCRB cell viability assay (AID 1918973). Further: nearly all actives have a fitted effect of over 45% in size. Further: potency means the concentration at half of the fitted maximal effect. The method in brief:
as §1

A short description of assay [11]: Quantitative High-Throughput drug screen in 47 multiple myeloma cell lines against the NCATS MIPE library collection: KMS26_JCRB cell viability assay (AID 1918975). Further: nearly all actives have a fitted effect of over 45% in size. Further: potency means the concentration at half of the fitted maximal effect. In outline:
as §3

A short description of assay [12]: Quantitative High-Throughput drug screen in 47 multiple myeloma cell lines against the NCATS MIPE library collection: MMM1_PLB cell viability assay (AID 1918976). Further: potency means the concentration at half of the fitted maximal effect; nearly all actives have a fitted effect of over 35% in size. The note with it: MMM1 myeloma cells viability, CellTiter-Glo, 48 h. In outline:
(§4)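 Inhibition of viability over 48 h was scored by ATP content (CellTiter-Glo) in 500-cell wells. Zero and full viability were defined by media-only and DMSO-only wells.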

The nature of assay [13]: Quantitative High-Throughput drug screen in 47 multiple myeloma cell lines against the NCATS MIPE library collection: NCIH929_DSMZ cell viability assay (AID 1918978). Further: nearly all actives have a fitted effect of over 35% in size. Further: potency means the concentration at half of the fitted maximal effect. The method in brief:
as §4

Assay [14] can be described thus: Quantitative High-Throughput drug screen in 47 multiple myeloma cell lines against the NCATS MIPE library collection: MM1S_ATCC cell viability assay (AID 1918980). Further: nearly all actives have a fitted effect of over 45% in size. Further: potency means the concentration at half of the fitted maximal effect. The method in brief:
as §4

Assay [15] can be described thus: Quantitative High-Throughput drug screen in 47 multiple myeloma cell lines against the NCATS MIPE library collection: MM1R_ATCC cell viability assay (AID 1918981). Further: nearly all actives have a fitted effect of over 35% in size. Further: potency means the concentration at half of the fitted maximal effect. In outline: as §4
A short description of assay [16]: Quantitative High-Throughput drug screen in 47 multiple myeloma cell lines against the NCATS MIPE library collection: LP1_DSMZ cell viability assay (AID 1918982). Further: nearly all actives have a fitted effect of over 35% in size. Further: potency means the concentration at half of the fitted maximal effect. In outline: as §4
Assay [17] in a line: Quantitative High-Throughput drug screen in 47 multiple myeloma cell lines against the NCATS MIPE library collection: KMS28PE_JCRB cell viability assay (AID 1918983). Further: nearly all actives have a fitted effect of over 35% in size. Further: potency means the concentration at half of the fitted maximal effect. The method in brief:
as §4

A short description of assay [18]: Quantitative High-Throughput drug screen in 47 multiple myeloma cell lines against the NCATS MIPE library collection: JIM1_ECACC cell viability assay (AID 1918964; further: potency means the concentration at half of the fitted maximal effect). The method in brief:
as §1

Assay [19] is described as follows: Quantitative High-Throughput drug screen in 47 multiple myeloma cell lines against the NCATS MIPE library collection: MOLP8_DSMZ cell viability assay (AID 1918977). Further: nearly all actives have a fitted effect of over 45% in size. In outline:
as §4

Assay [20] in a line: Quantitative High-Throughput drug screen in 47 multiple myeloma cell lines against the NCATS MIPE library collection: KMS21BM_JCRB cell viability assay (AID 1918974). Further: potency means the concentration at half of the fitted maximal effect. In outline:
as §1

Regarding `Cc1sc2c(c1C)C(c1ccc(Cl)cc1)=N[C@@H](CC(=O)OC(C)(C)C)c1nnc(C)n1-2`, the Potency in assay [1] was 83.3 nM (active); in assay [2], 209 nM (active); in [3] it was 41.8 nM (active); in assay [4] it was 132 nM (active); in assay [5], 1660 nM (active); in [6], 29.6 nM (active). Also, the Potency is 296 nM (active) in [7]; 6620 nM (active) in assay [8]; 526 nM (active) in [9]; 1180 nM (active) in [10]; 526 nM (active) in assay [11]; 1050 nM (active) in assay [12]. The Potency was 148 nM (active) in [13]; 1320 nM (active) in assay [14]; 332 nM (active) in assay [15]; 1050 nM (active) in assay [16]; 235 nM (active) in assay [17].

For the molecule `O=C1CC[C@@]2(O)[C@H]3Cc4ccc(O)c5c4[C@@]2(CCN3CC2CC2)[C@H]1O5`, the Potency result in assay [2], in assay [3], in assay [4], in [5], in assay [18] and in assay [8] was “inactive” throughout. In addition, the Potency result in assay [9], in [11], in [13], in assay [14], in assay [16] and in assay [17] was “inactive” throughout. Also, the Potency in [6] is 8330 nM (active).

For `C#CCN(C)[C@H](C)Cc1ccccc1`, the Potency entry in assay [2], in assay [3], in [4], in [5], in assay [8] and in [9] was “inactive” throughout. Besides, the Potency entry in [10], in assay [11], in assay [13], in assay [14] and in assay [16] was “inactive” in each case. Also, the results for the Potency in [7] and in assay [12] were 8330 nM (active) and 2960 nM (active), respectively.

As for `CC1=C2C[C@@H]3[C@@H](CC=C4C[C@@H](O)CC[C@@]43C)[C@@H]2CC[C@]12O[C@H]1C[C@H](C)CN[C@H]1[C@H]2C`, the Potency result in assay [1], in assay [2], in assay [3], in assay [4], in [5] and in assay [18] was “inactive” in each case. For the same molecule, the Potency entry in [6], in assay [8], in assay [9], in [11], in [19] and in [13] was “inactive” in each case. Further, the Potency result in assay [16] is “inactive”. Also, the Potency in assay [10] is 46.9 nM (active); in [12] it was 9350 nM (active); in assay [15], 14800 nM (active).

Take `O=C(O)C(=O)c1cn(Cc2ccccc2)c2ccc(-c3ccc(OC(F)(F)F)cc3)cc12`: the Potency entry in [1], in assay [2], in assay [3], in assay [4], in assay [18] and in assay [11] was “inactive” throughout. In addition, the Potency entry in assay [15] and in assay [16] was “inactive” each time. Moreover, the Potency is 18700 nM (active) in [5]; 14800 nM (active) in assay [8]; 16600 nM (active) in [9]; 23500 nM (active) in assay [14]; 3320 nM (active) in assay [17].

With `C=C(C)[C@H]1Cc2c(ccc3c2O[C@@H]2COc4cc(OC)c(OC)cc4[C@@H]2C3=O)O1`, the Potency in [1] was 469 nM (active); in [2], 526 nM (active); in assay [3] it was 332 nM (active); in assay [4], 296 nM (active); in assay [5], 935 nM (active); in assay [18], 418 nM (active). For the same molecule, the Potency in assay [6] is 118 nM (active); in assay [7] it was 7430 nM (active); in assay [8] it was 132 nM (active); in assay [9], 46.9 nM (active); in assay [10] it was 332 nM (active); in assay [20] it was 209 nM (active). Also, the Potency in [12] was 166 nM (active); in [13], 1870 nM (active); in [14] it was 1320 nM (active); in assay [15], 526 nM (active); in assay [16] it was 264 nM (active).

Take `CNC(=O)c1ccc(N2C(=S)N(c3ccc(C#N)c(C(F)(F)F)c3)C(=O)C23CCC3)cc1F`: the Potency in [1] was 2640 nM (active); in assay [3], 16600 nM (active); in [4] it was 18700 nM (active); in [5], 23500 nM (active); in [6], 16600 nM (active); in [8], 3720 nM (active). Besides, the Potency in assay [9] was 2960 nM (active); in [10], 8330 nM (active); in assay [11], 18700 nM (active); in assay [13], 1320 nM (active); in assay [14] it was 1050 nM (active); in [15], 13200 nM (active). For the same molecule, the Potency entry in [2] and in assay [17] was “inactive” throughout.

Regarding `Cc1cc(SCc2sc(-c3ccc(C(F)(F)F)c(F)c3)nc2C)ccc1OCC(=O)O`, the Potency in assay [5] was 20900 nM (active); in assay [8] it was 20900 nM (active); in assay [9] it was 16600 nM (active); in [11] it was 4690 nM (active); in assay [13] it was 20900 nM (active); in [14], 9350 nM (active). Besides, the Potency in assay [16] is 16600 nM (active). Moreover, the Potency entry in assay [7] is “inactive”.
